Where “and” joins values, the source holds several entries; their conditions need not be identical. Equal values may be shown once. Among all 5,500 compounds or so, about 2,000 (36%) were called active. Inconclusive results (about 18%) are left out. Cut-off read from the data, not from the text of the source: active = normalized growth mostly below about 0.91 (no sharp cut-off); inconclusive = no clear call, values can overlap the other calls; inactive = mostly above about 0.92. The list shows a part of the results.
Experiment: chemical genetic growth profiling, strain panel (AID 1159580);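 note: tested at 20 µM; growth read once vehicle control cultures reached saturation at 30 °C; 1 = growth at the plate median or of vehicle wells; lower values mean less growth of the strain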
Conditions: S. cerevisiae deletion strains, growth OD

Measured: normalized growth

CC(=O)OCC(=O)[C@@]12OC3(CCCC3)O[C@@H]1CC1C3CCC4=CC(=O)C=C[C@]4(C)[C@@]3(F)[C@@H](O)C[C@@]12C (stereo partly specified)
inactive: locus YAL013W, strain DEP1, hits give low values 1.02 | locus YAL021C, strain ccr4, hits give low values 1.01 | locus YAL026C, strain drs2, hits give low values 1.02 | locus YAL030W, strain snc1, hits give low values 1.02 | locus YBL061C, strain skt5, hits give low values 1.03 | locus YBR009C, strain hhf1, hits give low values 1.01 | locus YBR021W, strain FUR4, hits give low values 1.02 | locus YBR023C, strain chs3, hits give low values 1.01 | locus YBR171W, strain sec66, hits give low values 1.02 | locus YBR229C, strain ROT2, hits give low values 1.02 | locus YBR231C, strain swc5, hits give low values 1.02 | locus YBR279W, strain paf1, hits give low values 1.01 | locus YCL011C, strain gbp2, hits give low values 1.02 | locus YCL016C, strain dcc1, hits give low values 1.01 | locus YCL029C, strain bik1, hits give low values 0.985 | locus YCL069W, strain vba3, hits give low values 1.02 | locus YCR088W, strain abp1, hits give low values 1.02 | locus YDL005C, strain med2, hits give low values 1.02 | locus YDL035C, strain GPR1, hits give low values 1.01 | locus YDL040C, strain nat1, hits give low values 1.02 | locus YDL074C, strain BRE1, hits give low values 0.972 | locus YDL101C, strain DUN1, hits give low values 1.01 | locus YDL134C, strain PPH21, hits give low values 1.01 | locus YDL185W, strain tfp1, hits give low values 1 | locus YDL192W, strain arf1, hits give low values 1 | locus YDR001C, strain nth1, hits give low values 1.02 | locus YDR069C, strain doa4, hits give low values 1.01 | locus YDR101C, strain arx1, hits give low values 0.984 | locus YDR137W, strain rgp1, hits give low values 1.02 | locus YDR150W, strain NUM1, hits give low values 1.02 | locus YDR159W, strain sac3, hits give low values 1.02 | locus YDR162C, strain NBP2, hits give low values 1.02 | locus YDR195W, strain ref2 1.03 | locus YDR297W, strain sur2, hits give low values 1.02 | locus YDR318W, strain mcm21, hits give low values 1 | locus YDR334W, strain swr1, hits give low values 1.02 | locus YDR335W, strain msn5, hits give low values 1.01 | locus YDR388W, hits give low values 1 | locus YDR392W, strain spt3, hits give low values 1.03 | locus YDR502C, strain sam2, hits give low values 1.02 | locus YEL003W, strain gim4, hits give low values 1.02 | locus YEL037C, strain rad23, hits give low values 1.02 | locus YEL061C, strain CIN8 (second series), hits give low values 1.03 | locus YEL061C, strain CIN8, hits give low values 1.01 | locus YER015W, strain faa2, hits give low values 1.01 | locus YER016W, strain bim1, hits give low values 1.03 | locus YER110C, hits give low values 1 | locus YER111C, strain swi4, hits give low values 1.02 | locus YER155C, strain BEM2 (second series), hits give low values 1.08 | locus YER155C, strain BEM2, hits give low values 1.02 | locus YER167W, strain BCK2, hits give low values 1.02 | locus YFR010W, strain ubp6, hits give low values 1.02 | locus YGL078C, strain dbp3, hits give low values 0.987 | locus YGL086W, strain mad1, hits give low values 1 | locus YGL167C, strain pmr1, hits give low values 1.03 | locus YGL173C, strain kem1, hits give low values 1.02 | locus YGL227W, strain vid30, hits give low values 1.02 | locus YGL240W, strain doc1, hits give low values 1.03 | locus YGL248W, strain PDE1, hits give low values 1.01 | locus YGL253W, strain hxk2, hits give low values 0.963 | locus YGR078C, strain PAC10, hits give low values 1.01 | locus YGR135W, strain pre9, hits give low values 0.989 | locus YGR229C, strain SMI1, hits give low values 1.03 | locus YGR252W, strain gcn5, hits give low values 1.04 | locus YHR013C, strain ard1, hits give low values 1.03 | locus YHR027C, strain rpn1, hits give low values 1.02 | locus YHR030C, strain SLT2, hits give low values 1.01 and 0.976 | locus YHR079C, strain IRE1 (second series), hits give low values 0.986 | locus YHR079C, strain IRE1, hits give low values 0.978 | locus YHR094C, strain hxt1, hits give low values 0.991 | locus YHR129C, strain ARP1, hits give low values 1.01 | locus YHR142W, strain chs7, hits give low values 1 | locus YHR200W, strain rpn10, hits give low values 0.994 | locus YIL066C, strain RNR3, hits give low values 1.01 | locus YIL073C, strain SPO22, hits give low values 0.966 | locus YIL125W, strain kgd1, hits give low values 1.01 | locus YIR030C, strain dcg1, hits give low values 0.992 | locus YJL092W, strain hpr5, hits give low values 1.02 | locus YJL095W, strain BCK1 (second series), hits give low values 1.02 | locus YJL095W, strain BCK1, hits give low values 1.01 and 0.989 | locus YJL115W, strain asf1, hits give low values 1.03 | locus YJL129C, strain trk1, hits give low values 1.01 | locus YJL134W, strain LCB3, hits give low values 1.01 | locus YJL154C, strain vps35, hits give low values 1.02 | locus YJL164C, strain tpk1, hits give low values 1 | locus YJL166W, strain qcr8, hits give low values 1.02 | locus YJL168C, strain set2, hits give low values 1 | locus YJL187C, strain SWE1 (second series), hits give low values 1.01 | locus YJL187C, strain SWE1, hits give low values 1.03 | locus YJR043C, strain POL32, hits give low values 0.988 | locus YJR066W, strain TOR1, hits give low values 0.968
